Data published in PubChem BioAssay AID1011 (National Center for Advancing Translational Sciences (NCATS), 2008).
Calls of active or inactive are those of the source. The call rests on the fitted dose curve.

Assay: Confirmation Concentration-Response Assay for Inhibitors of the Schistosoma mansoni Redox Cascade
Details: S. mansoni TGR/Prx2 coupled, NADPH fluorescence kinetics
Description: NIH Molecular Libraries Screening Centers Network [MLSCN] NIH Chemical Genomics Center [NCGC] MLSCN Grant: MH076449-01 Assay Provider: Prof David Williams, Illinois State University This is a confirmation assay for PubChem BioAssay AID 448. Schistosoma mansoni, a causative agent of schistosomiasis, resides in the bloodstream of their host up to 30 years without being eliminated by the host immune attack. One proposed survival mechanism is the production of an antioxidant "firewall" that neutralizes the oxidative assault of the host's immune attack. Schistosoma mansoni peroxiredoxins (Prx) are important parasite antioxidant proteins that play a crucial role in redox balance mechanisms. […] First, the proteins are essential for the parasite survival. […] Third, the protein(s) is amenable for study at the molecular level and can be produced in bacteria in large quantities, in soluble and active form. Inhibition of Prx activity was screened in a coupled-enzyme format with reducing equivalents being transferred from NADPH to […] via thioredoxin/glutathione reductase (TGR)-catalyzed reaction, then from thioredoxin to hydrogen peroxide via Prx-catalyzed electron transfer. A decrease in the fluorescence intensity of NADPH was used to measure the enzyme activity. Purified S. mansoni TGR and Prx were provided by Professor David L. Williams, Illinois State University.
Buffer: 100 mM phosphate buffer, pH 7.4, 10 mM EDTA, 0.01% Tween-20. […] 100 uM NADPH/25 nM TGR/700 uM GSH/50 nM Prx2 mixture in columns 1, 2, 5-48. Titration of control potassium antimonyl tartrate (PAT, from 1 mM, then 1:5) pin-transferred to lower half of column 2. Column 1 and upper half of column 2 are neutral (100% activity). Assay Steps: Three uL of reagents were dispensed to 1536-well Greiner black plates. Compounds and controls (20 nL) were transferred via Kalypsys PinTool. The plates were incubated for 15 min at room temperature, and then a 1 uL aliquot of 400 uM NADPH/700 uM GSH was added, immediately followed by a 1uL aliquot of 2.5 mM H2O2 (to start the reaction). The plate was transferred to ViewLux (Perkin-Elmer) High-throughput CCD imager where kinetic measurements (every 30 sec, for a total of 8 min) of NADPH fluorescence were taken using 365 nm excitation/450 nm emission filter set. During dispense, enzyme-containing reagent bottles were kept submerged into 4 deg C water bath to minimize degradation.
With `Cc1conc1C(=O)c1no[n+]([O-])c1C(=O)c1nocc1C` the outcome was “inactive”. With `COC(=O)C(C(=O)OC)c1cc(Br)c2noc3c2c1C(=O)c1ccccc1-3` the Potency was 120 nM (active). In the case of `COc1ccc2cc(CN(C[C@H]3COCCO3)S(=O)(=O)c3ccc(Cl)cc3)c(=O)[nH]c2c1`, the outcome is reported as “inactive”. In the case of `COc1ccc2cc(CN(C[C@H]3COCCO3)S(=O)(=O)c3ccccc3)c(=O)[nH]c2c1`, the outcome is reported as “inactive”. With `O=C(c1cccs1)c1no[n+]([O-])c1C(=O)c1cccs1` the Potency was 1480 nM (active). With `Cc1cc(C)c2cc(CN(CC3COCCO3)S(=O)(=O)c3ccc(Cl)cc3)c(=O)[nH]c2c1` (stereo not drawn) the outcome was “inactive”. In the case of `Cc1cc2cc(CN(CCCN3CCCC3=O)S(=O)(=O)c3ccc(F)cc3)c(=O)[nH]c2cc1C`, the outcome is reported as “inactive”. With `CCOC(=O)C(C(=O)OCC)c1cc(Br)c2noc3c2c1C(=O)c1ccccc1-3` the outcome was “inactive”. For `CCCCOc1cc(Br)c2noc3c2c1C(=O)c1ccccc1-3`, the Potency was 800 nM (active). For `COc1ccc(C(=O)c2no[n+]([O-])c2C(=O)c2ccc(OC)cc2)cc1`, the Potency was 4670 nM (active). In the case of `CCN1C(=O)c2cccc3cccc1c23`, the outcome is reported as “inactive”. With `CC1=CC(=O)NP(=O)(Oc2ccc3ccccc3c2)N1` (stereo not drawn) the Potency was 120 nM (active). With `CN1C(=O)c2cccc3cccc1c23` the outcome was “inactive”. With `CCOCN1C(=O)c2cccc3cccc1c23` the outcome was “inactive”. In the case of `COc1ccc(S(=O)(=O)N(Cc2cc3ccc(OC)cc3[nH]c2=O)C[C@H]2COCCO2)cc1`, the Potency is reported as 66300 nM (active). With `COc1ccc(S(=O)(=O)N(CCCN2CCCC2=O)Cc2cc3c(C)ccc(C)c3[nH]c2=O)cc1` the Potency was 50100 nM (active). With `CC1=CC(=O)NP(=O)(Oc2ccc(Cl)cc2)N1` (stereo not drawn) the Potency was 420 nM (active). With `Cc1ccc(S(=O)(=O)N(CCCN2CCCC2=O)Cc2cc3c(C)ccc(C)c3[nH]c2=O)cc1` the outcome was “inactive”. With `CC1=CC(=O)NP(=O)(Oc2ccccc2)N1` (stereo not drawn) the Potency was 2030 nM (active). In the case of `O=C(c1ccco1)c1no[n+]([O-])c1C(=O)c1ccco1`, the Potency is reported as 1520 nM (active). For `O=P(Nc1ccccc1F)(c1ccccc1)c1nc2ccccc2s1` (stereo not drawn), the Potency was 23900 nM (active). With `O=C1c2cccc3cccc(c23)N1Cc1ccccc1` the outcome was “inactive”. For `CCOc1ccc(OP2(=O)NC(=O)C=C(C)N2)cc1` (stereo not drawn), the Potency was 180 nM (active).
